We go through seven molecules from PubChem BioAssay.

Calls of active or inactive are those of the source.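 Rule for the calls, unless noted: active = inhibition of the reporter signal at or above 50%; inactive = inhibition below 50%.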

Test [1] can be described thus: inhibitors of TNFa-induced NFkB p65 translocation, primary screen, imaging, HUVEC, MLSMR starter and 10KST1 sets (AID 438;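 active = inhibition above 20% together with a positive visual image hit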;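 note: compound added about 3h40 before a 20 min TNFalpha stimulation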;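 for inhibition: signal is the nuclear over cytoplasmic p65 intensity ratio per well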). The settings on record: HUVEC TNFa-induced p65 nuclear translocation; cell count: measured here: nuclei count (cytotoxicity indicator), at 2.08 µM; inhibition: at 2 µM, stronger effect = higher value, 0% TNFa-plus-vehicle, 100% no-TNFa wells.
The nature of test [2]: reduction of polyQ htt aggregates in cells – imaging, exon1htt(103Q)mCFP cells, high-content imaging, primary screen (AID 483;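 active = visual image review flags a hit and inhibition of aggregation exceeds 20%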;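 note: compound exposure lasted 3 days before fixation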;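 for nuclei count: percent of the per-plate median nuclei count of sample wells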). The settings on record: exon1htt(103Q)mCFP cell line, aggregate imaging, at 2 µM; inhibition of aggregation: stronger effect = higher value; nuclei count: measured here: cell count, toxicity.
The nature of test [3]: endothelial E-selectin expression blockers – imaging, HUVEC, immunofluorescence, MLSMR starter and 10KST1 sets, primary screen (AID 487;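 active = visually confirmed hit in the image check and inhibition above 20%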;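 for inhibition: signal is fraction of cell area covered by stained E-selectin grains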;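 for nuclei count: 100% = median nuclei count of all wells on the same plate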). The settings on record: HUVEC TNFalpha-induced E-selectin immunofluorescence imaging, at 2 µM; inhibition: stronger effect = higher value; nuclei count: measured here: cell number, toxicity.
For test [4], the target named is Voltage-gated potassium channel subunit beta-2 (Rattus norvegicus) (UniProt P62483). Nature of the test: inhibitors of rat Kvbeta2 reductase activity – biochemical, NADPH fluorescence, primary screen (AID 622;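 active = fluorescence slope higher than the sample average by over 3 SD, cut at about -0.22 in these data, passing the limit was not always enough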;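 note: slope of raw intensity against log time taken from 70 to 1610 s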). The settings on record: recombinant KvBeta, 4-cyanobenzaldehyde reduction, at 10 µM, stronger effect = higher value.
Test [5] has the same target. The experiment in a line: enhancers of rat Kvbeta2 NADPH turnover – biochemical, NADPH fluorescence, primary screen (AID 623;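 active = NADPH fluorescence slope more negative than the mean of all samples by about 3 SD, 99.7% confidence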;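 note: fluorescence intensity change per second fitted from 20 to 320 s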). The settings on record: Recombinant KvBeta, NADPH fluorescence decrease slope, 10 min; at 10 µM; stronger effect = lower value.
Test [6] addresses Muscarinic acetylcholine receptor M4 (Homo sapiens) (UniProt P08173). Nature of the test: M4-linked GIRK flux change, two-sided – cell-based, HEK293 M4/GIRK, thallium flux, BTC-AM, M4 allosteric agonist project, primary screen (AID 625;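 active = fluorescence slope after compound addition differing from the mean of all tested samples at 99.7% confidence, mostly higher but some lower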;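 note: thallium influx through GIRK channels coupled to M4 in HEK293 cells with BTC-AM dye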). The settings on record: at 10 µM, actives lie on both sides.
A short description of test [7]: blockers of RIG-like receptor reporter activation – cell-based, Sendai virus stimulus, luciferase, 10K MLSCN set, TLR/RLR signaling modifier project, primary screen (AID 602276;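 active = inhibition at or above 50% at 10 µM; inactive = inhibition below 50%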;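 note: firefly luciferase from ISG56 promoter only with Renilla not read in this screen; 0% = Sendai virus plus DMSO and 100% = medium plus DMSO without virus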). The settings on record: HEK293 RL24 IRF3 luciferase reporter, at 10 µM, stronger effect = higher value.
Test [8] is described as follows: TLR3 IRF3 reporter activation blockers – cell-based, poly I:C stimulus, luciferase, 10K MLSCN set, primary screen (AID 602277). The settings on record: HEK293-TLR3 RL24 IRF3 luciferase reporter, at 10 µM, stronger effect = higher value.

Chain of Muscarinic acetylcholine receptor M4 (Homo sapiens) (P08173 whole entry, looked up): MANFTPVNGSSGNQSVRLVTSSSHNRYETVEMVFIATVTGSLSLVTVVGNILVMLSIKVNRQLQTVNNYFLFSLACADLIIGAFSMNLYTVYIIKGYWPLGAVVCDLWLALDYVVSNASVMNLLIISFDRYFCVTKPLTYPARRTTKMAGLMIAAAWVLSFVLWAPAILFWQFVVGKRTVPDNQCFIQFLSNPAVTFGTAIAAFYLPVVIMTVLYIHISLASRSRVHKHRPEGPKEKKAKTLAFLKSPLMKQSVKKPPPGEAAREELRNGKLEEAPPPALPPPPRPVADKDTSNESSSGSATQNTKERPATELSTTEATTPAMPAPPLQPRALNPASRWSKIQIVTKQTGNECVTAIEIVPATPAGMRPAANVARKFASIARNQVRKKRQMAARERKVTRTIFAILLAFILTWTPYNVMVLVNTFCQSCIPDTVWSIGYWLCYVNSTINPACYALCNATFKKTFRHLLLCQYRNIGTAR
Chain of Voltage-gated potassium channel subunit beta-2 (Rattus norvegicus) (P62483 whole entry, looked up): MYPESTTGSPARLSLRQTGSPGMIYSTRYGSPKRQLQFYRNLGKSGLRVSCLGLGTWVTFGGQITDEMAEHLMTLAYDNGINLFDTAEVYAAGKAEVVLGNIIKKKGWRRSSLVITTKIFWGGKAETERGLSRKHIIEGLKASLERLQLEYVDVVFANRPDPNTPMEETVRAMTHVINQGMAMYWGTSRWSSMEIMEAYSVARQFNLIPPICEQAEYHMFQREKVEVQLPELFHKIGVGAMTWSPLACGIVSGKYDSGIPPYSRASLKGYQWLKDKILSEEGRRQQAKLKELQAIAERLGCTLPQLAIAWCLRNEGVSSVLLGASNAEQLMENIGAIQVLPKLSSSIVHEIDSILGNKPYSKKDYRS

`O=C(Nc1cccnc1)Nc1ccc2c(c1)OCO2`: the cell count in test [1] was determined as 420. For the same molecule, the inhibition in test [1] is 0.8% (inactive); in test [3] it was 6% (inactive); in test [7] it was -19.2% (inactive); in test [8], -53.4% (inactive). For the same molecule, the inhibition of aggregation in test [2] was -14.9% (inactive). The nuclei count in test [2] came to 121%; in test [3], 51.1%. In addition, the results for the fluorescence slope in test [4] and in test [6] were -0.418 (inactive) and 0.00717 (inactive), respectively. Also, the NADPH fluorescence slope in test [5] was 6.4e-06 (inactive).
`O=C(Cn1ncc2ccccc21)N1CCN(c2cccc(C(F)(F)F)c2)CC1`: the cell count in test [1] was 659. Besides, the inhibition in test [1] is -5.8% (inactive); in test [3], -16.1% (inactive); in test [7], 12% (inactive); in test [8] it was 21.1% (inactive). In test [2], the inhibition of aggregation was 1.3% (inactive). In addition, the values for the nuclei count in test [2] and in test [3] were 114% and 122%, respectively. In addition, the fluorescence slope was -0.378 (inactive) in test [4] and 0.00602 (inactive) in test [6]. Further, in test [5], the NADPH fluorescence slope is -2.5e-05 (inactive).
For `Cn1nnnc1SCC(=O)Nc1ccccc1C(=O)NCc1ccccc1`, the cell count in test [1] was found to be 368. For the same molecule, the inhibition in test [1] is 7.2% (inactive); in test [3], -74.8% (inactive); in test [7] it was -6.6% (inactive); in test [8], -17.1% (inactive). The inhibition of aggregation in test [2] is 0.2% (inactive). The nuclei count amounted to 98.6% in test [2] and 124% in test [3]. The results for the fluorescence slope in test [4] and in test [6] were -0.275 (inactive) and 0.00734 (inactive), respectively. For the same molecule, the NADPH fluorescence slope in test [5] was -2.2e-05 (inactive).
On to `Cc1cccc2cc(C#N)c(NCCNC(=O)NC3CCCCC3)nc12`, for which the cell count in test [1] was 463. The inhibition in test [1] was -5.1% (inactive); in test [3] it was -40.3% (inactive); in test [7], -2.87% (inactive); in test [8], 1.15% (inactive). For the same molecule, in test [2], the inhibition of aggregation was -41% (inactive). Also, the nuclei count in test [2] worked out at 85.8%; in test [3], 176%. The results for the fluorescence slope in test [4] and in test [6] were -0.471 (inactive) and 0.00443 (inactive), respectively. Moreover, the NADPH fluorescence slope in test [5] is -0.000184 (inactive).
For `CCCCCn1c(=O)[nH]c2cc(C(=O)NCCCN3CCCCC3)ccc2c1=O`, the cell count in test [1] came out at 255. Besides, the inhibition in test [1] was -2.1% (inactive); in test [3] it was -32.3% (inactive); in test [7], 7.49% (inactive); in test [8] it was 6.91% (inactive). Moreover, in test [2], the inhibition of aggregation is -0.1% (inactive). Also, the values for the nuclei count in test [2] and in test [3] were 77.4% and 109%, respectively. In addition, the fluorescence slope in test [4] is -0.298 (inactive); in test [6], 0.00603 (inactive). Also, the NADPH fluorescence slope in test [5] was -5.4e-05 (inactive).
Consider `Cc1cc2ncc(C(=O)Nc3ccccc3)c(C)n2n1`, for which the cell count in test [1] is 376. In addition, the inhibition was 4.2% (inactive) in test [1], 27.5% (inactive) in test [3], 1.55% (inactive) in test [7] and -14.2% (inactive) in test [8]. Also, the inhibition of aggregation in test [2] was -9.1% (inactive). For the same molecule, the nuclei count in test [2] was determined as 101%; in test [3] it was 93.8%. The figures for the fluorescence slope in test [4] and in test [6] were -0.54 (inactive) and 0.00501 (inactive), respectively. Moreover, the NADPH fluorescence slope in test [5] is -1.5e-05 (inactive).
Turning to `CCOC(=O)CN1C2=NCCN2c2ccccc21`, in test [1], the cell count is 428. Also, the inhibition was 3.8% (inactive) in test [1], -107% (inactive) in test [3], 13.8% (inactive) in test [7] and 18.8% (inactive) in test [8]. In test [2], the inhibition of aggregation is -1.1% (inactive). Also, the nuclei count is 76.3% in test [2] and 125% in test [3]. For the same molecule, the fluorescence slope in test [4] was -0.605 (inactive); in test [6], 0.00469 (inactive). For the same molecule, the NADPH fluorescence slope in test [5] was -8.6e-06 (inactive).
